Source: publication PMC7862700, “An all-to-all approach to the identification of sequence-specific readers for epigenetic DNA modifications on cytosine”

What was measured:
Experiment in all cases: DAPPL (digital affinity profiling via proximity ligation, sequencing); 10 mM Tris-HCl pH 7.5, 50 mM NaCl, 1 mM DTT, 4% glycerol, room temperature, 30 min; GST-TFs on glutathione beads, 16-mer random dsDNA library, 0.1% formaldehyde crosslink after washing; high values mean tight binding
Details in all cases: protein: recombinant; tags: N-terminal GST; dsDNA, one strand shown
FLI1 = target: T1, FLI1 (Homo sapiens, UniProt Q01543 1-452)
T1 sequence: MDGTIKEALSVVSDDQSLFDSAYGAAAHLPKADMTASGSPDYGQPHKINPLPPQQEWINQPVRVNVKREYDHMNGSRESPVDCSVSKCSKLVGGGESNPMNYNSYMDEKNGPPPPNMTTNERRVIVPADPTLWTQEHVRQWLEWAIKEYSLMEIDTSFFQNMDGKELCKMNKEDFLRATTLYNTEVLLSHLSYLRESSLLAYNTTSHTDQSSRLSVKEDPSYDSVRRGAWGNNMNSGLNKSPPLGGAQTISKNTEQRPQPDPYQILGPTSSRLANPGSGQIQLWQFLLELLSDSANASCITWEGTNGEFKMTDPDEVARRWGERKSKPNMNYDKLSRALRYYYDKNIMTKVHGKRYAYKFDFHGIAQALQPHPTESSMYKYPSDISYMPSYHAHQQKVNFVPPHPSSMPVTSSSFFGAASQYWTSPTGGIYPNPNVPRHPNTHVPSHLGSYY
Procedure, shortened: (§1)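 Human transcription factors were made in yeast as GST fusions, captured on glutathione beads and barcoded with DNA. With a tag-only sample included, the pool was incubated with 200 nmole of a random double-stranded 16-mer DNA library in Tris/NaCl/DTT/glycerol buffer at room temperature for 30 min, then crosslinked with 0.1% formaldehyde after washing, ligated by proximity, amplified and sequenced. For binding signal, each hexamer's read frequency for a factor is divided by its frequency for the tag-only sample.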

ELK1 = target: T2, ELK1 (Homo sapiens, UniProt P19419 1-428)
T2 sequence: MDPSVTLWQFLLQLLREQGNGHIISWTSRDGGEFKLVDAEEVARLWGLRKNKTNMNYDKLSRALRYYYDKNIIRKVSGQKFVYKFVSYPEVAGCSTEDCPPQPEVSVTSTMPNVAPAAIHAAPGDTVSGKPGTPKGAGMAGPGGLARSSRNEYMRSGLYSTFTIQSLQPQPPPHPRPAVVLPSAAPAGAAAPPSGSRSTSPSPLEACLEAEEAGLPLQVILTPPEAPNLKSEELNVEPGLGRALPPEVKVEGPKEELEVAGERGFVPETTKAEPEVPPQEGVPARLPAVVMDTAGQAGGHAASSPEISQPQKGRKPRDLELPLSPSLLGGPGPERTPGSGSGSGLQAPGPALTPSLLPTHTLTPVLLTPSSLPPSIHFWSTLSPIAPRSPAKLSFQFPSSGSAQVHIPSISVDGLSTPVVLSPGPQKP
Procedure, shortened: as §1

GABPA = target: T3, GABPA (Homo sapiens, UniProt Q06546 1-454)
T3 sequence: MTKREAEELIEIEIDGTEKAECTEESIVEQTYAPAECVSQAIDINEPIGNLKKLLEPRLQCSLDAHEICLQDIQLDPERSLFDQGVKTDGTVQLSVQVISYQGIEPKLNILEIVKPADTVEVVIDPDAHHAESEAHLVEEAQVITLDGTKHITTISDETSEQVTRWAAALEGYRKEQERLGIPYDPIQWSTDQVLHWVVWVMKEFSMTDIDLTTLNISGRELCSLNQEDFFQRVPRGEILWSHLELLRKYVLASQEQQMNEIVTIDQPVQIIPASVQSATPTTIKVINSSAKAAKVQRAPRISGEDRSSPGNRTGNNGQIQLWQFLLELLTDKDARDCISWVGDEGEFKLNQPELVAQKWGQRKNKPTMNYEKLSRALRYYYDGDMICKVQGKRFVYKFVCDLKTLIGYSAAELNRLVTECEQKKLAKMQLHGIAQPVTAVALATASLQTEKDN
Procedure, shortened: as §1

ERG = target: T4, ERG (Homo sapiens, UniProt P11308 1-479)
T4 sequence: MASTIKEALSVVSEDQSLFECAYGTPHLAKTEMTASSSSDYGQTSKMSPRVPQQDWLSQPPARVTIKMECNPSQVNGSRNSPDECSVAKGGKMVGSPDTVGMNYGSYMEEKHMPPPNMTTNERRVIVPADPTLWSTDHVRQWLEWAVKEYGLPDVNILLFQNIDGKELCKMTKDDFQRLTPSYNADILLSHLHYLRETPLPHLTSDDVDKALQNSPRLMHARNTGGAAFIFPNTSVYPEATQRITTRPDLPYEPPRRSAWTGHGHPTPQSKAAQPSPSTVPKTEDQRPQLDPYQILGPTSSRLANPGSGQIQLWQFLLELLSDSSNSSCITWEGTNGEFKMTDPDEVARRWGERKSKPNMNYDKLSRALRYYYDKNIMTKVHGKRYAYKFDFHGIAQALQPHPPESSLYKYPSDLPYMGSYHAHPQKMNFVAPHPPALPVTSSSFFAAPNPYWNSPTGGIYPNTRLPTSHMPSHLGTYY
Procedure, shortened: as §1

ELF1 = ELF1 (Homo sapiens, UniProt P32519 1-619)
ELF1, sequence (P32519 whole entry): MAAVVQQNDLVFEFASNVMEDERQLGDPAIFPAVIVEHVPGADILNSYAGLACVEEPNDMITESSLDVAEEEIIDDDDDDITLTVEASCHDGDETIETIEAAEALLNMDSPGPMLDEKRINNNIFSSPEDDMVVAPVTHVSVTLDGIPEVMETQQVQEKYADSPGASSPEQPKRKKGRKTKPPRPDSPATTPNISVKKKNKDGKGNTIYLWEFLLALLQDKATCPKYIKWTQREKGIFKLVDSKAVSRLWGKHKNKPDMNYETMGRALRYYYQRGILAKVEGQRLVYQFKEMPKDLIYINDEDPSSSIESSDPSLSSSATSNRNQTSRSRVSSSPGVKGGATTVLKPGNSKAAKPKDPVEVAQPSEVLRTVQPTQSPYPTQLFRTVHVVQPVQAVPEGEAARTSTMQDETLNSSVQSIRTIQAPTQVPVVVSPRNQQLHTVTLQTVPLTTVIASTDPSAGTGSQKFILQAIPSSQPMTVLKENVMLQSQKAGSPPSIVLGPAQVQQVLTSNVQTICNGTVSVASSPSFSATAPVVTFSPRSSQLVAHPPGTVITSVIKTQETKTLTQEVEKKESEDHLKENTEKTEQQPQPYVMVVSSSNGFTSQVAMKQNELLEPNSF
Procedure, shortened: as §1

EHF = target: T5, EHF (Homo sapiens, UniProt Q9NZC4 1-300)
T5 sequence: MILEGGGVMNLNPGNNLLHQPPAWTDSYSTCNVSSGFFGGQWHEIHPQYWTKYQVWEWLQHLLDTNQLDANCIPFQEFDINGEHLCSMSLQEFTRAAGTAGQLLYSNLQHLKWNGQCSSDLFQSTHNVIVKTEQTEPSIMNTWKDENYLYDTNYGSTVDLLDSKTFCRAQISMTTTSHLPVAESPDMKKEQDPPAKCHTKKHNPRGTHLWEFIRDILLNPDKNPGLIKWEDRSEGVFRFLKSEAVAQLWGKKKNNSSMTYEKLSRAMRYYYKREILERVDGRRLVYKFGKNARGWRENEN
Procedure, shortened: as §1

SPI1 = SPI1 (Homo sapiens, UniProt P17947 1-270)
Procedure, shortened: as §1

SPIB = SPIB (Homo sapiens, UniProt Q01892 1-262)
SPIB, sequence (Q01892 whole entry): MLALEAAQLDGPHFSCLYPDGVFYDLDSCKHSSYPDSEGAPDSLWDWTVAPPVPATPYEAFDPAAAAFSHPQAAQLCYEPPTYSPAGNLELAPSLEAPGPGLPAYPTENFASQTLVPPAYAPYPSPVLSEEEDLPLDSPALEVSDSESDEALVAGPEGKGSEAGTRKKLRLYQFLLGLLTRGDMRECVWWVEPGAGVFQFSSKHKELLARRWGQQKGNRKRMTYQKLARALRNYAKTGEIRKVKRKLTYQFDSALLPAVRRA
Procedure, shortened: as §1

ELK3 = target: T6, ELK3 (Homo sapiens, UniProt P41970 1-407)
T6 sequence: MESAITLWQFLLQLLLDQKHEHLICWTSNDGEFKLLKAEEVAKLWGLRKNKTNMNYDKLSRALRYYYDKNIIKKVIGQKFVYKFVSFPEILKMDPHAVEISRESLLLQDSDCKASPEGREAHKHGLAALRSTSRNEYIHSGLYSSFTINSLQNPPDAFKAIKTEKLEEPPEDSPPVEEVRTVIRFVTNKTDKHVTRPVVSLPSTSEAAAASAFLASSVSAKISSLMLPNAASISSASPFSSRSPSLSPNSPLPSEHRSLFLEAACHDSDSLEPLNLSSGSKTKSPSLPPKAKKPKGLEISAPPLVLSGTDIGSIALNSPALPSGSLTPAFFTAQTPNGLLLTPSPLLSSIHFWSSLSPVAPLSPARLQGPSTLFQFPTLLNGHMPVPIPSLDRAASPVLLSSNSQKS
Procedure, shortened: as §1

FEV = target: T7, FEV (Homo sapiens, UniProt Q99581 1-238)
T7 sequence: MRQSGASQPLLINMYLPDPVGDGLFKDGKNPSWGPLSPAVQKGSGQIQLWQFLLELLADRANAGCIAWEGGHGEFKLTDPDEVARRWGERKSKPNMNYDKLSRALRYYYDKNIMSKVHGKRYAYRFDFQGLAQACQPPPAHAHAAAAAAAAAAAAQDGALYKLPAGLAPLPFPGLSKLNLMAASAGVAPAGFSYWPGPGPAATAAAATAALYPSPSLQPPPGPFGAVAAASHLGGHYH
Procedure, shortened: as §1

ETV5 = ETV5 (Homo sapiens, UniProt P41161 1-510)
ETV5, sequence (P41161 whole entry): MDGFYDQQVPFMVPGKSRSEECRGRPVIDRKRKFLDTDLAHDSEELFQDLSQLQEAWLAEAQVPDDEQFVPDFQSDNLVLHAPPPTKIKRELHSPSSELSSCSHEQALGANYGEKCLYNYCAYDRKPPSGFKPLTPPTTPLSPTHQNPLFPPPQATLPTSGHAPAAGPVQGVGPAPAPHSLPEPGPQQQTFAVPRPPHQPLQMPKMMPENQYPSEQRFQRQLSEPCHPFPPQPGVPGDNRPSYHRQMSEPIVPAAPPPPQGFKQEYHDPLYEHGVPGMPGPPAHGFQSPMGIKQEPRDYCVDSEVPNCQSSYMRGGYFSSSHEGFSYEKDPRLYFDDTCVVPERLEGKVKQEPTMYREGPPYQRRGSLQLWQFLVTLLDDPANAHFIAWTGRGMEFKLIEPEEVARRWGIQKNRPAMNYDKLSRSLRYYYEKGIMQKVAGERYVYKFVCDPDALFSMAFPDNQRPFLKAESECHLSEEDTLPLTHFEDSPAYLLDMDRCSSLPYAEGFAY
Procedure, shortened: as §1

SPIC = target: T8, SPIC (Homo sapiens, UniProt Q8N5J4 1-248)
T8 sequence: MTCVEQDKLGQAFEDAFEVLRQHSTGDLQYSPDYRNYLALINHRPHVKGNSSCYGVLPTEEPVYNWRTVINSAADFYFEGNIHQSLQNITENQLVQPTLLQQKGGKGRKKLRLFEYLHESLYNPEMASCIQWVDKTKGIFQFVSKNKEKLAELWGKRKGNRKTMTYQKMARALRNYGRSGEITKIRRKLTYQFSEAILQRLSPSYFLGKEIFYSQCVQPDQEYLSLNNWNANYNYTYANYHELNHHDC
Procedure, shortened: as §1

ELF4 = ELF4 (Homo sapiens, UniProt Q99607 1-663)
ELF4, sequence (Q99607 whole entry): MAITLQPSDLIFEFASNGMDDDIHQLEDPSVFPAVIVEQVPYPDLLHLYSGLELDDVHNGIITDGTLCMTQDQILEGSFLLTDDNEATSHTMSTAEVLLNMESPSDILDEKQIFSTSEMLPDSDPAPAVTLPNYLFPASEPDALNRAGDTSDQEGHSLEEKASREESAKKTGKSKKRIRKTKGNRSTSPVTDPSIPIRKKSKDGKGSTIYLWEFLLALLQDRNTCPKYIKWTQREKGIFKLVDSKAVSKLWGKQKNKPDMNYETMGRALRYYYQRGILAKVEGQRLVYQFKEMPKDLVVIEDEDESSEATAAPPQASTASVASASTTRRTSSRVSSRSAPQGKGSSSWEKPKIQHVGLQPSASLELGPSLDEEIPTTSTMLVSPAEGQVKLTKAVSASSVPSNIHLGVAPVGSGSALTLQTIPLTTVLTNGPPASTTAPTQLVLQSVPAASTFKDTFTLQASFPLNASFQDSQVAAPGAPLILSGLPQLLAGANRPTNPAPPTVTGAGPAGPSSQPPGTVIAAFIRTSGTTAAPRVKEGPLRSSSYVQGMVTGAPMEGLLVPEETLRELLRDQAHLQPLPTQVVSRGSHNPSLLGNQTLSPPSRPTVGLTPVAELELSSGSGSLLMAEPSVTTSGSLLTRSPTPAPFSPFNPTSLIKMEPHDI
Procedure, shortened: as §1

ELK4 = target: T9, ELK4 (Homo sapiens, UniProt P28324-2 1-405)
T9 sequence: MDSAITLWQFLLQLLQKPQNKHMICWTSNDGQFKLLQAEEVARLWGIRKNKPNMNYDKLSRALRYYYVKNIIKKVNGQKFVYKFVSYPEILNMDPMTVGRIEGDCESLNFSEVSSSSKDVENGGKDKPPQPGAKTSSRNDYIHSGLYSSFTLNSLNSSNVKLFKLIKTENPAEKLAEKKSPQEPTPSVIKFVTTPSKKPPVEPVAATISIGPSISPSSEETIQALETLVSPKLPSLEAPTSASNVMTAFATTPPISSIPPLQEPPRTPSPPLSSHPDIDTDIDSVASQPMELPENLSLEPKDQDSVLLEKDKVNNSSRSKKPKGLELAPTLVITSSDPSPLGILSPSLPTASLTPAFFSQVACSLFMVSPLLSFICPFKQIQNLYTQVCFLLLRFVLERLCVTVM
Procedure, shortened: as §1

ETV2 = target: T10, ETV2 (Homo sapiens, UniProt O00321 1-342)
T10 sequence: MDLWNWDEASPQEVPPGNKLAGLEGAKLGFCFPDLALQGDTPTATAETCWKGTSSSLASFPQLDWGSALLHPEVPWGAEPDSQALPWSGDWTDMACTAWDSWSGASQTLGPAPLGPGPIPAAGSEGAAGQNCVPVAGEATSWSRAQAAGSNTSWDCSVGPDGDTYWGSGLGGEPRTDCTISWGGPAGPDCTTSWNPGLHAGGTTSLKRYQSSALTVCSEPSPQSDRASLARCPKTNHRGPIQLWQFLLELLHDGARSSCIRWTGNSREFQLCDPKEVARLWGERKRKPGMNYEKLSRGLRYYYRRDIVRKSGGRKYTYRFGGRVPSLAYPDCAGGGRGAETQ
Procedure, shortened: as §1

ELF3 = target: T11, ELF3 (Homo sapiens, UniProt P78545 1-371)
T11 sequence: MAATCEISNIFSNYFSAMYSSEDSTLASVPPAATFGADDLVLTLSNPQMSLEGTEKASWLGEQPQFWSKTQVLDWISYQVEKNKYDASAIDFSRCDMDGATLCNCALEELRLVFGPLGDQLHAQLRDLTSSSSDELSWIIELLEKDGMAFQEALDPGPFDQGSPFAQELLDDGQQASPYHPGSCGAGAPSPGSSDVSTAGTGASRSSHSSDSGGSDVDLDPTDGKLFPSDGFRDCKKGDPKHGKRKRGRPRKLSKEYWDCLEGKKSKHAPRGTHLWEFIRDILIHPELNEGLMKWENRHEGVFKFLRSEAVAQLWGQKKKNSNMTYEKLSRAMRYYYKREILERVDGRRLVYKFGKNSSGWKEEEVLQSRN
Procedure, shortened: as §1

CRX = CRX (Homo sapiens, UniProt O43186 1-299)
CRX, sequence (O43186 whole entry): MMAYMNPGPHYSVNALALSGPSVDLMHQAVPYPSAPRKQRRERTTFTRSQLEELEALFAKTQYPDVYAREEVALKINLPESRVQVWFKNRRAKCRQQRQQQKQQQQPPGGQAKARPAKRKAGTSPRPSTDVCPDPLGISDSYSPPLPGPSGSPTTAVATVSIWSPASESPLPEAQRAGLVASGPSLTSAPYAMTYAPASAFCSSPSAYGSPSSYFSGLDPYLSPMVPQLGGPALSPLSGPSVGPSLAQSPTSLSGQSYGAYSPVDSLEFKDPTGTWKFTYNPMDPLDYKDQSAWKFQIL
Procedure, shortened: as §1

ETV1 = ETV1 (Homo sapiens, UniProt P50549 1-477)
ETV1, sequence (P50549 whole entry): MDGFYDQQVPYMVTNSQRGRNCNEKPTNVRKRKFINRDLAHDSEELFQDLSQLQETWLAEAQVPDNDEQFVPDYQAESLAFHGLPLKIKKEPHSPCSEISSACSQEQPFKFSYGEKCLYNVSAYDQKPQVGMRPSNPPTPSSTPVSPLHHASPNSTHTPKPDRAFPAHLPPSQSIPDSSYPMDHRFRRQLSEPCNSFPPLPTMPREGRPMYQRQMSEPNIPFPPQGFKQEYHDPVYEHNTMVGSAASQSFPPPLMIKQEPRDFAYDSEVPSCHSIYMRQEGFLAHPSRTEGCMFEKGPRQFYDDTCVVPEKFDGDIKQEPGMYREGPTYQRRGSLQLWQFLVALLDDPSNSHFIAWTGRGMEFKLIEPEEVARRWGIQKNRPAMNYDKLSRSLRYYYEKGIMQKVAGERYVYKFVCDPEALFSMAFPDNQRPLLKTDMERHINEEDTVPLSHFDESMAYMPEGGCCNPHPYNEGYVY
Procedure, shortened: as §1

GGATAT
binding signal (FLI1): 1.61 fold enrichment (6-mer frequency, TF over GST control) | binding signal (ELK1): 1.65 fold enrichment (6-mer frequency, TF over GST control) | binding signal (GABPA): 1.45 fold enrichment (6-mer frequency, TF over GST control) | binding signal (ERG): 2 fold enrichment (6-mer frequency, TF over GST control) | binding signal (ELF1): 1.48 fold enrichment (6-mer frequency, TF over GST control) | binding signal (EHF): 1.55 fold enrichment (6-mer frequency, TF over GST control) | binding signal (SPI1): 1.37 fold enrichment (6-mer frequency, TF over GST control) | binding signal (SPIB): 1.58 fold enrichment (6-mer frequency, TF over GST control) | binding signal (ELK3): 1.55 fold enrichment (6-mer frequency, TF over GST control) | binding signal (FEV): 3.83 fold enrichment (6-mer frequency, TF over GST control) | binding signal (ETV5): 1.71 fold enrichment (6-mer frequency, TF over GST control) | binding signal (SPIC): 1.53 fold enrichment (6-mer frequency, TF over GST control) | binding signal (ELF4): 1.38 fold enrichment (6-mer frequency, TF over GST control) | binding signal (ELK4): 1.48 fold enrichment (6-mer frequency, TF over GST control) | binding signal (ETV2): 1.55 fold enrichment (6-mer frequency, TF over GST control) | binding signal (ELF3): 1.78 fold enrichment (6-mer frequency, TF over GST control) | binding signal (CRX): 1.09 fold enrichment (6-mer frequency, TF over GST control) | binding signal (ETV1): 1.62 fold enrichment (6-mer frequency, TF over GST control)
